Results on 44 sequences are retold here after PMC7819943, “Rice protein-binding microarrays: a tool to detect cis-acting elements near promoter regions in rice”.

Whole data set: some 35,000 sequences, median “fluorescence intensity (a.u.)” near 10,000, cut for the highest 2% near 52,000. For the sample, the highest values were picked, then their nearest neighbours and some sequences at random.

The target of the test is T1, OsWOX13 (Oryza sativa, UniProt Q5QMM3 1-267).
T1 sequence: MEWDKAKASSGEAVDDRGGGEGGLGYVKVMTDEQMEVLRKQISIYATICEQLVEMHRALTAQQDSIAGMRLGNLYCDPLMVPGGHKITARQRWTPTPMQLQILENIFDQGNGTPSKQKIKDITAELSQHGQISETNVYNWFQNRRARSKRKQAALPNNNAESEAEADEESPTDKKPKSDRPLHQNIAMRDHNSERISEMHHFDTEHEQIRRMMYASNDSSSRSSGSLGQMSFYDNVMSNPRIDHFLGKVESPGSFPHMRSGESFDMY
Description: protein-binding microarray (RPBM); PBS, 2% BSA, 51.3 ng/ul salmon testes DNA, 50 uM zinc acetate, 200 nM TF, 25 C, 1 h; high values mean tight binding. The note with it: protein: recombinant; tags: N-terminal polyhistidine and DsRed monomer fusion (pET32a); label: CyDye5-dUTP incorporated in the synthesized complementary strand; 3' TTTTT single-stranded linker to array surface; dsDNA, one strand shown. The method, boiled down:
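Transcription factors were made in E. coli BL21-CodonPlus as N-terminal fusions to a polyhistidine tag and DsRed, then purified on Ni–NTA. After primer extension with Cy5-dUTP and blocking with 2% BSA, a custom Agilent array was exposed for 1 h at 25 °C to 200 nM protein in PBS, 2% BSA, salmon testes DNA and 50 µM zinc acetate. Washed arrays were scanned on an Axon 4000B, and the binding signal is per-feature fluorescence intensity in arbitrary units.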
Consider “AACACAGGCTGATGAATGATGATTGAATGAACAGAGACAACGGAGTCACCTAGTGCAG”, for which the binding signal was 22900 fluorescence intensity (a.u.).

For the sequence “GATGATGATGGATGCGATTGACTGATGAGACGTCTGCTAACGGAGTCACCTAGTGCAG”, the binding signal was 50300 fluorescence intensity (a.u.).

For the sequence “ATAGCTATATCAATCTAGAATTGGATTAGATATATCTCGACGGAGTCACCTAGTGCAG”, the binding signal is 6040 fluorescence intensity (a.u.).

Consider “CAACGCCTGTAATTGCTCCTCCTGGCATGCAAGCCTTGTCCGGAGTCACCTAGTGCAG”, for which the binding signal is 5050 fluorescence intensity (a.u.).

For the sequence “CTAATCTAATCATCGGATTAGGAAATAAGTAAGCAAACAACGGAGTCACCTAGTGCAG”, the binding signal is 6880 fluorescence intensity (a.u.).

Consider “CGGTAGTGATTGATTCGGATGATTTCACCAGTAGGATTGGCGGAGTCACCTAGTGCAG”, for which the binding signal was 65300 fluorescence intensity (a.u.).

As to “TACAAATTGATTGGCTATAGGTCAAATAGTGGATCCTAGACGGAGTCACCTAGTGCAG”, the binding signal was 56000 fluorescence intensity (a.u.).

“GCTAATTTATACAATAGTTGCTTACTATAGAATTAATGCACGGAGTCACCTAGTGCAG”: the binding signal was 27200 fluorescence intensity (a.u.).

As for “TCTGATTGCAATCATTCTTGAATTCTGATACATATTGGATCGGAGTCACCTAGTGCAG”, the binding signal was 60300 fluorescence intensity (a.u.).

On to “ATCAATCAATCAATCAATCAGCAAAGAGCATCCCAAACAACGGAGTCACCTAGTGCAG”, for which the binding signal is 33900 fluorescence intensity (a.u.).

For the sequence “AATATGATTGCTTTGTGGGTGTATGGTTCATTTTCAATGGCGGAGTCACCTAGTGCAG”, the binding signal is 47700 fluorescence intensity (a.u.).

For “GAAAATTATGTACATCCTCCGCTTAAAGATGACTATGAATCGGAGTCACCTAGTGCAG”, the binding signal was 4540 fluorescence intensity (a.u.).

For “TAGTTAAATTTCCATTTAACTAGGGATAAATTAAATGGCTCGGAGTCACCTAGTGCAG”, the binding signal is 20200 fluorescence intensity (a.u.).

“AGATAATTAAGTATTTTACGTAAAATAAGATAGTATTAATCGGAGTCACCTAGTGCAG”: the binding signal was 5240 fluorescence intensity (a.u.).

On to “TTAGATTATTGAGTCAGATTACTATAAGCTAGATTATTATCGGAGTCACCTAGTGCAG”, for which the binding signal was 12500 fluorescence intensity (a.u.).

Turning to “GTGACATCATAATTTAGATTTAACTTATTCGTGCATATTACGGAGTCACCTAGTGCAG”, the binding signal was 9460 fluorescence intensity (a.u.).

In the case of “GTAGTTAACCATTTAACCTGATGATGTGAGGACGAAAGAACGGAGTCACCTAGTGCAG”, the binding signal was 4950 fluorescence intensity (a.u.).

For the sequence “TTATACATCCAAATTTGATTGTTGCGTGCTTATTTTGTTGCGGAGTCACCTAGTGCAG”, the binding signal is 13700 fluorescence intensity (a.u.).

As to “ACTTATATTCTTTAACTTATGATTGGAGGTATATACTATACGGAGTCACCTAGTGCAG”, the binding signal was 5760 fluorescence intensity (a.u.).

As to “GTATTAATTGGGGTGATTCATGACAACGATGAGATATTAACGGAGTCACCTAGTGCAG”, the binding signal is 32700 fluorescence intensity (a.u.).

In the case of “ATGATGATGATATACACGCCAAATTGAATTAGAAACTGATCGGAGTCACCTAGTGCAG”, the binding signal is 6800 fluorescence intensity (a.u.).

For the sequence “ATCAAATCAATAATTGAATATATTTTCATAATAAATTTGTCGGAGTCACCTAGTGCAG”, the binding signal is 29400 fluorescence intensity (a.u.).

Regarding “ATTTGTCTAGTACTCCTAATTGGTACATCGACGATCTGCGCGGAGTCACCTAGTGCAG”, the binding signal was 6670 fluorescence intensity (a.u.).

As for “GATAATGGCCCTTAAATTGATTGCAACTCACGGTGATACACGGAGTCACCTAGTGCAG”, the binding signal was 44800 fluorescence intensity (a.u.).

As for “AAAGTAATTAGTGTTTTCTTGATTAGTCTTTTCCTTGTATCGGAGTCACCTAGTGCAG”, the binding signal was 42700 fluorescence intensity (a.u.).

As to “ATGACAGCAATTCCGATATCTAATAAGATTGAAAATATTGCGGAGTCACCTAGTGCAG”, the binding signal was 14800 fluorescence intensity (a.u.).

In the case of “CTAAATTTGTAATTGTAATGTACTACTTTAATCCTTCGTACGGAGTCACCTAGTGCAG”, the binding signal was 53100 fluorescence intensity (a.u.).

As for “AATGATCTGATGGATGTTCTCTCACGTTCAAATCAGAGGCCGGAGTCACCTAGTGCAG”, the binding signal was 8430 fluorescence intensity (a.u.).

As for “GTTAATTTTGTGAAATATGTTTGCTGGTTAGTGAATTGTACGGAGTCACCTAGTGCAG”, the binding signal was 12400 fluorescence intensity (a.u.).

Regarding “CCAAATTACAACAAATATAATTTTACTTAATCCAAAGTAACGGAGTCACCTAGTGCAG”, the binding signal was 8310 fluorescence intensity (a.u.).

Regarding “ATATTATTATATTATAATTATACTGTATTTATATCTGATACGGAGTCACCTAGTGCAG”, the binding signal is 9100 fluorescence intensity (a.u.).

Regarding “TTAAATTTAAATTTAAATTTAATTTTGAGATTTCTTTTCACGGAGTCACCTAGTGCAG”, the binding signal is 55700 fluorescence intensity (a.u.).

Take “TAGAATAAATTGATTTAATTAAATGTAACATTAAATATATCGGAGTCACCTAGTGCAG”: the binding signal is 10100 fluorescence intensity (a.u.).

With “TTTGCCGCTGAGTAATTAAATTGTCTACTTACAAATCCTCCGGAGTCACCTAGTGCAG”, the binding signal is 3590 fluorescence intensity (a.u.).

For the sequence “TGAGTAAATGTGTTGTTGTTAATTGCTATATGTACAGTTGCGGAGTCACCTAGTGCAG”, the binding signal is 5280 fluorescence intensity (a.u.).

Regarding “ATTAGCAATTAATTAATTATTAATTGGATAATTAATCACTCGGAGTCACCTAGTGCAG”, the binding signal was 64800 fluorescence intensity (a.u.).

Regarding “GCTTAATTGGTTAGTGGACTAGTATATAGTAGTACTGTATCGGAGTCACCTAGTGCAG”, the binding signal is 46500 fluorescence intensity (a.u.).

For the sequence “TCCCTGAATTTTAGGAGTGATTGGACCTAAAGTTGAGGAGCGGAGTCACCTAGTGCAG”, the binding signal is 17200 fluorescence intensity (a.u.).

As to “ATAAATTACTTTTCGTTTGCAAATATGCTGTTTGAATAAGCGGAGTCACCTAGTGCAG”, the binding signal is 13300 fluorescence intensity (a.u.).

On to “ATTTGATTGACGAGGTATAGTAAAATGCGTCAACTTATGTCGGAGTCACCTAGTGCAG”, for which the binding signal is 63200 fluorescence intensity (a.u.).

For the sequence “AAAATCACTGGATTAATTGATTGCGTCGTACTATCATTGCCGGAGTCACCTAGTGCAG”, the binding signal was 64600 fluorescence intensity (a.u.).

In the case of “ATATTGAATTATTGATTTGATGAAAATAATTTAGTATTATCGGAGTCACCTAGTGCAG”, the binding signal was 20500 fluorescence intensity (a.u.).

Regarding “CATAATTGCTGATATTTTGTCTTTGGAGTTTGATCCATGGCGGAGTCACCTAGTGCAG”, the binding signal was 44200 fluorescence intensity (a.u.).

With “AAAATTGATATGTAATTATGACACACTTACGTCGGATATGCGGAGTCACCTAGTGCAG”, the binding signal is 64500 fluorescence intensity (a.u.).
